# Test results taken from ChEMBL document CHEMBL3988442, “University of Dundee, Small-Polar-MMV Screening Library” (2021).
# In all, about 48,000 compounds went through this assay and about 13,000 (27%) showed an effect of 50% or more. Some of the results follow.
# Test system: Wolbachia pipientis
# Assay: Anti-Wolbachia Cell-Based Screen
# Assay type: functional
# Parameters: scale not given: in the data most compounds retested in dose-response had high values
# Conditions: 5 µM
row,SMILES,Percent Effect [%]
1,CC(C)n1cnnc1CN(C)Cc1cnc(-c2ccco2)nc1,-3.944
2,Cc1nn2c(nc1=O)-c1ccccc1NC2C(=O)O (stereo unspecified),-8.075
3,Cc1nc(CN2CCC3(CCCN(Cc4cccnc4)C3)C2=O)cs1.O=C(O)C(F)(F)F.O=C(O)C(F)(F)F.O=C(O)C(F)(F)F (stereo unspecified),115.5
4,CCC(=O)Nc1ncn(Cc2cccnc2)n1,8.509
5,CCc1cc(CNC(=O)c2cc(NC(=O)C(C)C)ccc2Cl)[nH]n1,-9.115
6,Cc1noc(C)c1S(=O)(=O)N1CCC(Oc2cnccn2)CC1,11.35
7,COCCN1CCO[C@H]2CCN(C(=O)c3cccs3)CC[C@@H]21.O=C(O)C(F)(F)F,9.308
8,Cc1cc(C)nc(CN(C)C(=O)c2ccccc2C2CCNC2)c1 (stereo unspecified),-11.76
9,CNS(=O)(=O)Cc1ccc(CNC(=O)Nc2cccnc2)cc1,-4.432
10,Cc1[nH]nc2ncc(C(=O)N3CCN(CC(C)C)CC3)cc12,0.1242
11,COc1ccc(Cl)cc1C(=O)N1CCCC(n2nc(C)nc2C)C1 (stereo unspecified),-10.83
12,C[C@@H]1CN(C2(C(=O)N3CC[C@H](O)C3)Cc3ccccc3C2)C[C@H](C)O1,3.055
13,Cn1c(=O)c2c(n3ncnc13)NC(=O)CC2c1cccc(F)c1 (stereo unspecified),120.7
14,C=C(C)CNC(=O)C1CCC(=O)N(C2CCCC2)C1 (stereo unspecified),15.65
15,CCCOCCCNc1nccc(-c2cn(C)nc2C)n1,-3.491
16,Cn1nccc1CNC(=O)CCn1nc(C(F)(F)F)c(Cl)c1C1CC1,93.44
17,COCCc1noc(-c2cn(Cc3ccccc3C)nn2)n1,-12.89
18,O=S1(=O)CCC(N2CCN(c3cc(C(F)(F)F)ccn3)CC2)C1 (stereo unspecified),0.5225
19,O=C(NCC(O)c1ccoc1)Nc1cccs1 (stereo unspecified),112.3
20,CC(C1CCN(Cc2ccccc2OC(F)F)CC1)N1CCOCC1 (stereo unspecified),23.13
21,N#Cc1ccc(F)c(CSCCN2CCOCC2)c1,-32.26
22,Cc1cccc(OC2CCN(c3nccnc3C#N)CC2)n1,4.563
23,O=C(NC1CCCCC1)c1cc(Br)cnc1N1CCCCC1,116.3
24,CC(C)(C)OC(=O)N1CCC(NC2CC2)CC1,-10.91
25,O=C1NC(=O)c2c3c(nc(O)c21)CCCC3,98.35
26,COc1cc(NC(=O)c2nc3ccccc3n(C)c2=O)cc(OC)c1,112.5

row,SMILES,Percent Effect [%]
1,CCCc1nc(C(=O)NC(COC)c2ccnn2C)cs1 (stereo unspecified),113.9
2,O=C(c1ccnnc1)N1C[C@H](Oc2cccnc2)[C@H]2OCCC[C@H]21,-6.406
3,Cc1ccccc1CN(CCO)Cc1ncc[nH]1,-0.936
4,Cc1ccc(-n2cc(CN3CCOCC(CN(C)C)C3)cn2)cc1C (stereo unspecified),-29.82
5,OC1(c2cn(C3CCN(C4CCSC4)CC3)nn2)CCCC1 (stereo unspecified),-22.68
6,Cc1ccc(CN(CC(=O)N2CCOC(C)C2)C2CC2)cc1 (stereo unspecified),133.3
7,Cc1c(C(=O)NC2CCCC2)nnn1-c1ccccc1,-16.4
8,COc1cccc2c1OCC(Cc1cc(C(=O)N3CCCC3)ccn1)C2 (stereo unspecified),103.2
9,O=C(N1CCCC1)N1CCN(c2ccc(Cl)nn2)C(=O)C1,104
10,COCCN1CCO[C@@H]2CN(C(=O)c3ccc4[nH]ccc4c3)CC[C@@H]2C1,-49.46
11,CCc1nnc(N2CCN(c3ccccc3)C(=O)C2)o1,1.843
12,CCCN1CCCN(C(=O)C(CC)N2CCCC2=O)CC1 (stereo unspecified),-5.426
13,O=C1NCCN(CC2CC2)C12CCN(Cc1ccco1)CC2,-5.362
14,CCn1c(CN(C)C)nnc1C1CCN(Cc2ccc(Cl)c(F)c2)CC1,-16.98
15,CN(C)S(=O)(=O)N1CCCCC1CCc1ccc(O)cc1 (stereo unspecified),3.428
16,Cc1ccc(-c2nc(CN3CCOC(c4ccccc4)C3)cs2)o1 (stereo unspecified),7.737
17,Cc1oc(CNC(=O)Cc2ccc3ccccc3c2)cc1C(=O)O,-0.3002
18,O=c1cc(CN(CCO)C2CC2)nc2ccc(Br)cn12,3.193
19,CC1CCN(C(=O)CSCc2nc(C3CC3)no2)CC1,2
20,O=C(CCCOc1cccc(F)c1)N1CCCC(n2cncn2)C1 (stereo unspecified),133
21,COc1ccc(CCC(=O)N2CCCCC2Cn2cccn2)cc1F (stereo unspecified),155.4
22,O=C(c1ccc(Cl)cc1)N1CCc2nc(C(=O)N3CCCC3)sc2CC1,0.273
23,Cn1c(C(F)(F)F)nn(CCNC(=O)Nc2ccccc2Cl)c1=O,-9.892
24,Cc1ccc2nc(C)c(C)c(C(=O)N3CCC4(CCO4)CC3)c2c1,-9.053
25,O=C(c1cc2c(s1)CCC2)N1CCCC(c2cnccn2)C1 (stereo unspecified),144.9
26,N#Cc1ccc(NCC(=O)Nc2ccn(Cc3cccnc3)n2)cc1,0.1964

row,SMILES,Percent Effect [%]
1,O=C(NCCSC1CCCC1)c1cnccn1,5.351
2,COCCNC(=O)Cn1cc(OCc2ccccc2)c(=O)cc1CO,143.5
3,c1ccc(C2CN(C3CC3)CC3(CCN(Cc4cscn4)CC3)C2)cc1 (stereo unspecified),-14.1
4,Cc1cnn(CC2CN(CC(=O)Nc3sccc3C#N)CCO2)c1 (stereo unspecified),-6.28
5,COc1ccccc1CC1CCCN1C(=O)c1cn[nH]c1C (stereo unspecified),6.47
6,CN(C)CCN1CCO[C@@H]2CN(C(=O)Cc3ccsc3)CC[C@@H]2C1,102.6
7,Cc1nccn1-c1cccc(C2CCCN(C3CCCCC3)C2)n1 (stereo unspecified),-27.27
8,CC(NC1CCN(C(=O)C2CCCCC2)CC1)c1nccs1 (stereo unspecified),-8.519
9,Cc1ccc([C@@H]2CN(C(=O)CCc3cc(Cl)no3)C[C@H]2N(C)C)cc1,-9.949
10,Cc1nc(C2CCN(S(=O)(=O)c3ccc4c(c3)CCO4)CC2)n[nH]1,0.09354
11,O=C(NCc1ccco1)[C@H]1C[C@H]2OCC[C@H]2N(C(=O)c2ccncc2)C1.O=C(O)C(F)(F)F,-2.028
12,Cc1ccc(C)c(-n2ncc(C(=O)NCC3COC(C)(C)O3)c2N)c1 (stereo unspecified),185.5
13,CC(C)N(C)S(=O)(=O)N(C)Cc1cnn(Cc2ccccc2)c1,-14.36
14,CCCn1nc(C(=O)N(C)Cc2nnc3n2CCC3)ccc1=O,-34.52
15,O=C1CC2(CCN(CCO)CC2)CN1Cc1cc(F)cc(F)c1,-5.03
16,N#Cc1cn[nH]c1NCc1cc(I)cc(I)c1O,96
17,CC(C)c1ncc(CN2CCCC(CO)C2)cn1 (stereo unspecified),-2.469
18,Cc1noc(C)c1C(=O)NCc1cc[nH]n1,-8.617
19,CCOc1ccc(NC(=O)NC2CCc3[nH]ncc3C2)cn1 (stereo unspecified),-9.557
20,Cc1noc(COCC(=O)N2CCCCC2c2nccs2)n1 (stereo unspecified),-17.81
21,CCC(=O)N(C)Cc1cccc(OC(C)C)c1,-5.096
22,O=C(c1ccsc1)N1CC(c2nc(-c3ccc[nH]c3=O)no2)C1,-1.062
23,O=C(Nc1cccnc1)C1Cc2nc(-c3ccsc3)sc2N1CC1CC1.O=C(O)C(F)(F)F (stereo unspecified),52.78
24,Cc1nc2c(c(NCC(O)c3ccccc3Cl)n1)CCNCC2 (stereo unspecified),-5.653
25,Cc1cc(C2CCCN(C(=O)COc3ccc(F)cc3)C2)n[nH]1 (stereo unspecified),-12.08
26,COCC1CN(C(=O)c2ccoc2)Cc2cnn(CC3CCOCC3)c21.O=C(O)C(F)(F)F (stereo unspecified),114.4

row,SMILES,Percent Effect [%]
1,O=C(Cn1cc(Cl)cn1)N1CCNC1=O,95.03
2,COCc1noc(-c2nn(-c3ccc(F)cc3)c3c2CCC3)n1,-5.396
3,Cc1cc(C(=O)N(C)Cc2ccoc2)c(NC(=O)C(C)(C)C)s1,-2.438
4,O=C(C1CCCN1c1ncnc2ccsc12)N1CCSCC1 (stereo unspecified),-9.281
5,COCC1COCCC12CCN(Cc1nccs1)CC2.O=C(O)C(F)(F)F (stereo unspecified),97.2
6,CN(C)C(=O)C1CCc2nnc(C(C)(C)C)n21 (stereo unspecified),107
7,CNS(=O)(=O)CC1CCCN1C(=O)c1cccc(Cl)c1 (stereo unspecified),-8.436
8,O=C(NC[C@H]1OC[C@@H]2CCN(c3ccccn3)C[C@@H]21)c1ccco1,-8.109
9,O=C(Cc1ccco1)N1C[C@H]2CCC[C@@]2(COCC2CC2)C1,4.43
10,Cc1noc(C)c1C(=O)N1CCCC1(C)C(=O)NC1CCCC1 (stereo unspecified),82.14
11,CN(C)C(=O)CN1CCC2(CC1)COC2,-28.68
12,Cc1ccc(C)c2c1NC(=O)C2CC(=O)O (stereo unspecified),5.742
13,CCCNC(=O)c1cccc2ncccc12,14.09
14,CCNC(=O)CN1CCOC(c2ccccc2C(F)(F)F)C1 (stereo unspecified),-9.523
15,N#Cc1ccccc1C(=O)N1C[C@@H](CN2CCOCC2)[C@@H](CO)C1,-6.039
16,CCN(C)c1ncnc2c1CCN(C(=O)c1cccn1C)CC2,-8.14
17,NC(=O)CN1CCCC(c2cncc(Nc3ncccn3)n2)C1 (stereo unspecified),117.4
18,CCN(CCO)C(=O)c1cc(Cn2c(C)nc3ccccc32)[nH]n1,148
19,Cn1nc(Cn2ccnc2)c2c1CN(c1nccs1)C2.O=C(O)C(F)(F)F.O=C(O)C(F)(F)F,4.707
20,COc1ccc2ccccc2c1CNCC1CCS(=O)(=O)C1.Cl (stereo unspecified),9.511
21,Cn1cnc2c1CCN(CCCc1ccccc1)C2,0.7928
22,FC(F)(F)c1n[nH]c2c1CN(Cc1cn3ccccc3n1)CC2,10.05
23,CN(CC(=O)N1CCCC1)C(=O)c1cccn1CCc1ccccc1,-6.272
